In the library only some 0.38% were active in any assay of this set; here they are far more common.
Rac1 wt modul = human Rac1 wildtype GTP binding, inhibitors and activators | P63000 | GST-Rac1 beads, fluorescent GTP binding, flow cytometry; actives lie on both sides; 0 = cold GTP competed, 100 = untreated | GTP binding activity (% of control), % at 10 µM | actives 0.27% (n = 190,000) | AID 757;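 active means GTP binding activity at least 20 points away from the 100% control level, either lower or higher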
Rab2A wt mod = changes GTP binding to wildtype dog Rab2A, up or down; P61105; GST-Rab2 wt beads, Bodipy-GTP binding, flow cytometry; GTP binding activity, % at 10 µM; actives 0.19% (n = 190,000); AID 760;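 active means GTP binding activity at least 20 points away from 100%, either lowered or raised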;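 further: 0% = beads with excess unlabeled GTP and 100% = no-compound control corrected for plate trend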
HRas wt GTP bind = human HRas wildtype GTP binding, change in either direction; P01112; GTP binding activity, % at 10 µM; actives 0.14% (n = 190,000); GST-Ras wt beads, Bodipy-FL-GTP binding, flow cytometry; actives lie on both sides;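 active means GTP binding activity at least 20% away from the 100% baseline, either lowered as inhibitor or raised as activator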;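 further: 0% = unlabeled GTP competition control and 100% = no-compound control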
Target sequence (P01112 whole entry, looked up): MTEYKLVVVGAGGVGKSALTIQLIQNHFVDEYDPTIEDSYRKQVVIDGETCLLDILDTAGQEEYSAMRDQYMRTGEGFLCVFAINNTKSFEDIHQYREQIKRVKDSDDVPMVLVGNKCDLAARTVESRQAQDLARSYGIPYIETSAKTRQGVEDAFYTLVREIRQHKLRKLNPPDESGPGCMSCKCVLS
Rac1 mut GTP = alters GTP binding to activated mutant human Rac1. GST-Rac1 activated beads, fluorescent GTP binding, flow cytometry; actives lie on both sides; 100% means binding = to untreated wells. percent activity (GTP binding), % at 10 µM. actives 0.11% (n = 190,000). AID 764;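 active means GTP binding at least 20 percentage points away from the 100% baseline, in either direction, so actives lie on both sides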
Rab7 wt modul = alters GTP binding to wildtype dog Rab7 | GST-Rab7 beads, fluorescent GTP binding, flow cytometry; actives lie on both sides; untreated = 100%, excess cold GTP = 0% | GTP binding activity (percent of control), % at 10 µM | actives 0.055% (n = 190,000);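 active means fluorescent GTP binding to Rab7 beads changed by at least 20 points from the 100% baseline, either direction, mostly lower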;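 further: median green fluorescence of bound Bodipy-FL-GTP per Rab7 bead population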
Cdc42 wt GTP = changes GTP binding to wildtype human Cdc42; GST-Cdc42 beads, Bodipy-GTP binding, flow cytometry; actives lie on both sides; AID 761; actives 0.2% (n = 190,000); percent activity (GTP binding), % at 10 µM;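 active means percent activity GTP binding at least 20 points away from the 100% baseline, either down as inhibitor or up as activator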;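 further: median bead fluorescence of bound Bodipy-FL-GTP at 100 nM; 0% = excess unlabeled GTP control and 100% = no compound control; below 100% means less GTP binding so inhibitor and above means activator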
Target sequence (P60953 whole entry, looked up): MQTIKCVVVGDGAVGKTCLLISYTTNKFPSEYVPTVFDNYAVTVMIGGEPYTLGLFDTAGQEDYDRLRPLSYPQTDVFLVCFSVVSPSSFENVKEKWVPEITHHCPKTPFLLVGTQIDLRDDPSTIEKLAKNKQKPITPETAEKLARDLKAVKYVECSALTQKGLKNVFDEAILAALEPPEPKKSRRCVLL
* marks the source's active call; other numbers are inactive results; [ ] = another dose, or the depositor's remark.

SMILES | Rac1 wt modul | Rab2A wt mod | HRas wt GTP bind | Rac1 mut GTP | Rab7 wt modul | Cdc42 wt GTP
NC(=O)N=Nc1c(O)[nH]c2c(Br)cc(Br)cc12 | 69* | 75* | 78* | 87 | 83 | 75*
Cc1ccc(S(=O)(=O)c2cc3c(=O)n4ccccc4nc3n(C)c2=N)cc1 | 93 | 78* | 79* | 91 | 93 | 82
Cc1ccc(-n2c(=O)[nH]c3c(oc4ccccc43)c2=O)cc1 | 135*[activator] | 117 | 112 | 107 | 106 | 114
COc1ccc(Cn2c(N)c(C#N)c3nc4ccccc4nc32)cc1 | 99 | 97 | 96 | 97 | 99 | 99
COc1cc2c(-c3ccc(O)cc3)nc3c(c(C)nn3-c3ccccc3)c2cc1OC | 99 | 97 | 97 | 99 | 101 | 93
COc1cc(/C=N/NC(=O)Nc2cccc3nsnc23)cc(OC)c1OC | 76* | 59* | 58* | 75* | 80 | 56*
CCOC(=O)Cn1c(=O)c2c(nc3n2CCN3Cc2ccccc2)n(C)c1=O | 102 | 99 | 100 | 96 | 100 | 99
Oc1ccc(NC(=S)N=Nc2c(O)[nH]c3ccc(Br)cc23)cc1 | 79* | 79* | 80 | 90 | 92 | 79*
O=C(NCc1cccs1)c1cccn2c(=O)c3sccc3nc12 | 55* | 63* | 66* | 77* | 92 | 63*
Cc1cc(C)c2nc(NNC(=O)c3cc(=O)c4ccccc4o3)sc2c1 | 80 | 79* | 82 | 71* | 96 | 77*
CCCc1nc2ccccc2c(=O)n1CC(=O)c1ccccc1 | 102 | 97 | 98 | 96 | 106 | 99
O=C(NC1CCCC1)C1C2C=CC(C2)C1C(=O)N1CCOCC1 (stereo not given) | 98 | 99 | 98 | 98 | 103 | 101
CC(Sc1nnc2ccccn12)C(N)=O (stereo not given) | 93 | 94 | 93 | 92 | 91 | 92
S=C(NCCc1ccccc1)NC1CC1 | 123*[activator] | 105 | 104 | 104 | 99 | 117
CSC1=N/C(=C\c2ccc(C)cc2)C(=O)S1 | 103 | 104 | 105 | 99 | 98 | 107
COc1ccccc1C1(O)CCN(CC(=O)Nc2nc(-c3ccccc3)cs2)CC1 | 97 | 95 | 96 | 94 | 97 | 96
Cc1ccc(NC(=O)c2noc(C(C)C)c2[N+](=O)[O-])cc1 | 98 | 99 | 97 | 95 | 96 | 97
CC(C)Cc1nc2oc3c(Cl)ncnc3c2c2c1CCC2 | 101 | 99 | 101 | 99 | 97 | 100
COc1ccc(CC(=O)c2ccccc2C(=O)O)cc1 | 143*[activator] | 130*[activator] | 126*[activator] | 131*[activator] | 125*[activator] | 140*[activator]
COCCNc1nc(=S)[nH]c2cc(OC)c(OC)cc12 | 71* | 69* | 71* | 83 | 79* | 68*
O=C(N/N=C/c1c(O)n(Cc2ccccc2)c(=O)c2ccccc12)c1cccnc1 | 55* | 71* | 78* | 68* | 93 | 65*
Cc1ccc(S(=O)(=O)Cc2ccc(C(=O)N3CCN(c4cc(C)ccc4C)CC3)o2)cc1 | 80 | 80 | 87 | 77* | 84 | 81
Oc1ccc(NC(=S)N=Nc2c(O)[nH]c3ccccc23)cc1 | 70* | 75* | 77* | 86 | 101 | 71*
C=CCN1C2CCCC1CC(NC(=S)Nc1ccc(Cl)cc1)C2 (stereo not given) | 99 | 98 | 99 | 95 | 104 | 97
COc1cc2[nH]c(=S)nc(NCc3cccs3)c2cc1OC | 60* | 66* | 63* | 81 | 90 | 61*
SMILES | Rac1 wt modul | Rab2A wt mod | HRas wt GTP bind | Rac1 mut GTP | Rab7 wt modul | Cdc42 wt GTP
CCOc1ccc(C(=O)Nc2cccc(C(C)=O)c2)cc1[N+](=O)[O-] | 99 | 100 | 99 | 96 | 105 | 98
O=C(Nc1ncc(Cc2cccc(C(F)(F)F)c2)s1)c1ccc(-c2cccc([N+](=O)[O-])c2)o1 | 96 | 94 | 91 | 92 | 96 | 98
CCCCOC(=O)CSC(=S)N(C)Cc1cccs1 | 100 | 104 | 103 | 101 | 100 | 102
COc1ccccc1Cn1c(SCC(N)=O)nc2c(oc3ccccc32)c1=O | 102 | 96 | 96 | 94 | 96 | 98
COc1cc(OC)nc(-n2ncc(Br)c(Br)c2=O)n1 | 103 | 99 | 99 | 98 | 102 | 99
COc1ccc(-c2cc(C(F)(F)F)c3c(n2)sc2c(O)cc(=O)[nH]c23)c(OC)c1 | 80 | 78* | 80 | 89 | 93 | 89
Cc1cc2ncn(CCC(=O)NC(C)(C)C)c2cc1C | 77* | 103 | 87 | 88 | 100 | 97
O=c1c2c(-c3ccccc3)csc2nc2c3ccccc3c(NCCN3CCOCC3)nn12 | 55* | 65* | 65* | 82 | 70* | 69*
COCCNc1nnnc2c1sc1nc(N3CCOCC3)c3c(c12)CCCC3 | 73* | 83 | 82 | 88 | 95 | 81
CCCCNC(=O)CSc1nnc(-c2c[nH]c3ccccc23)n1CC1CCCO1 (stereo not given) | 106 | 105 | 103 | 101 | 102 | 109
Cc1cc(NS(=O)(=O)c2ccc(Nc3nc(-c4sc(N)nc4C)cs3)cc2)no1 | 86 | 75* | 78* | 89 | 89 | 80
O=C(O)C1=C[C@H](c2ccc(C(F)(F)F)cc2)C[C@H](OCc2ccc(CO)cc2)O1 | 77* | 76* | 80 | 76* | 90 | 74*
COc1ccc(C(=O)Nn2c(CCC(=O)O)ccc2-c2ccc(C)cc2)cc1OC | 100 | 97 | 95 | 97 | 98 | 98
Cc1ccccc1C(=O)Nc1cccc(C(=O)N/N=C/c2cc(Cl)cc([N+](=O)[O-])c2O)c1 | 81 | 77* | 80 | 74* | 90 | 76*
COc1cc([N+](=O)[O-])cc(/C=N/NC(=O)c2ccc(NC(=O)c3ccc(C)cc3)cc2)c1O | 81 | 78* | 80 | 80 | 83 | 83
O=c1c2ccccc2nc2ccc(NCc3ccco3)nn12 | 93 | 79* | 82 | 92 | 93 | 87
C=CCNC(=O)c1cc2c(=O)n3cc(C)ccc3nc2nc1NCC1CCCO1 (stereo not given) | 82 | 78* | 69* | 82 | 65* | 89
CCN(C(=O)CSc1nc2ccccc2c(=O)n1C(C)COC)C1CCS(=O)(=O)C1 (stereo not given) | 100 | 100 | 98 | 97 | 102 | 96
COc1cccc(-c2nnc3sc(-c4ccco4)nn23)c1 | 107 | 103 | 103 | 102 | 102 | 107
N#CC(C#N)=C1C=CC=CN1/C(=C\c1ccccc1Cl)C(=O)c1ccccc1 | 92 | 88 | 86 | 82 | 97 | 78*
